From PubChem
HTR5A ag ctr: HTR5A agonism, opioid heterodimer counter-screen. P47898. activation, % at 9.3 µM. HTR5A agonist assay, luminescence, cell-based. 0.61% of 340,000 active; in the data active = activation mostly above about 9.5%, no sharp cut-off; inactive = mostly below about 7.6%;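 note: 0% = cells with vehicle only and 100% = reference agonist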
HTR5A inv ag: inverse agonist of human HTR5A in OPRM1-OPRD1 counter-screen | HTR5A cell line, luminescence, inverse agonism | 0.083% of 340,000 active | inhibition, % at 9.3 µM | AID 504634 | P47898; in the data active = inhibition mostly above about 23%, no sharp cut-off; inactive = mostly below about 18%;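 note: 0% = cells with DMSO and 100% = no-cell wells with DMSO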
MOR-DOR ag-1: agonists of human mu-delta opioid receptor heterodimerization; P35372+P41143; activation, % at 9.3 µM; cells, OPRM1-OPRD1 heterodimerization, luminescence; 0.3% of 340,000 active; AID 504326;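 note: 0% = vehicle-treated cells and 100% = reference agonist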
Target sequence (P35372 whole entry, looked up): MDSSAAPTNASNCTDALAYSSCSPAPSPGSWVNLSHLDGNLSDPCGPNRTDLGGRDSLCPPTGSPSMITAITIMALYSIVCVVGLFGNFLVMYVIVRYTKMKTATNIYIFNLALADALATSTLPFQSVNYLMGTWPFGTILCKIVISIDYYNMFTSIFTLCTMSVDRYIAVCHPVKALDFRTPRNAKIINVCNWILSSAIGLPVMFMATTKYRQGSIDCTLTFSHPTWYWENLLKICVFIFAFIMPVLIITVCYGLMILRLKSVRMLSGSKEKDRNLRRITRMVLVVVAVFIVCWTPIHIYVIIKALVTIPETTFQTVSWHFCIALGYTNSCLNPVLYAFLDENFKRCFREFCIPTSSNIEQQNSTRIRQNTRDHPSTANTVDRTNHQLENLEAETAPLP
Target sequence (P41143 whole entry, looked up): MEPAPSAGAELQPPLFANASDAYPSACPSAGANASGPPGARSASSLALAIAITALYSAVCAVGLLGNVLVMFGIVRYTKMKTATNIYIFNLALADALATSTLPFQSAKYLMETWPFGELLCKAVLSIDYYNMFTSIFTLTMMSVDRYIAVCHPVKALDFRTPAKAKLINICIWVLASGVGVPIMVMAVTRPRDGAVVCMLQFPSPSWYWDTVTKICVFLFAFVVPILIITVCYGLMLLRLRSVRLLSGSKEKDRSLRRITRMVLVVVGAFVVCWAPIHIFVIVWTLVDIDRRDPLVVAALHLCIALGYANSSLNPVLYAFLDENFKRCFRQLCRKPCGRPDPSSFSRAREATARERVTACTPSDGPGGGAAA
MOR-DOR inv ag: inverse agonists of human mu-delta opioid receptor heterodimerization | cell-based MOR-DOR heterodimer luminescence, inverse agonism | 0.21% of 340,000 active | inhibition, % at 9.3 µM | P35372+P41143 | AID 504357; in the data active = inhibition above about 22%, passing the limit was not always enough;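 note: 0% = cells with DMSO and 100% = wells without cells with DMSO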
MOR-DOR ag-2: counter-screen for HTR5A agonists: OPRM1-OPRD1 heterodimerization agonism | shares compounds with HTR5A ag ctr | 13% of 800 active | U2OS counter-screen cells, complementation luminescence, 3 h | AID 504913 | activation, % at 9.3 µM
HTR5A ag confirm: HTR5A (human) agonism, confirmation; shares compounds with HTR5A ag ctr; HTR5A agonist cell assay, luminescence; activation, % at 9.3 µM; 17% of 800 active; AID 504915; in the data active = activation above about 17%;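 note: 0% = cells with vehicle only and 100% = full reference agonist response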
Active calls of the source: *. The list is not random: actives were taken first. Their share in the collection is about 1.1%. Cut-off read from the data, not from the text of the source, unless noted: active = activation above about 18%; inactive = the rest.

What do the screens show for `O=C1C=C(O)c2cccc3cccc1c23`?
HTR5A ag ctr: -1.0; HTR5A inv ag: 3.6; MOR-DOR ag-1: -2.7; MOR-DOR inv ag: 12.8

How did COc1cc(/C=C2/CC/C(=C/c3ccc(O)c(OC)c3)C2=O)ccc1O do in these assays?
HTR5A ag ctr: 23.5*; HTR5A inv ag: 13.6; MOR-DOR ag-1: 10.2; MOR-DOR inv ag: -53.3; MOR-DOR ag-2: 0.2; HTR5A ag confirm: 5.2

How did O=C(CSC(=S)N1CCCC1)NCCc1ccccc1 do in these assays?
HTR5A ag ctr: 7.0; HTR5A inv ag: -12.3; MOR-DOR ag-1: -1.6; MOR-DOR inv ag: 10.2

Results for Fc1ccc(-c2csc(=S)[nH]2)cc1 ?
HTR5A ag ctr: -2.6; HTR5A inv ag: 7.3; MOR-DOR ag-1: -0.6; MOR-DOR inv ag: 3.4

How did COc1cccc(C2CC(=O)Nc3n[nH]c(-c4ccccc4)c32)c1OC (stereo not drawn) do in these assays?
HTR5A ag ctr: -3.9; HTR5A inv ag: 10.8; MOR-DOR ag-1: -1.6; MOR-DOR inv ag: 8.3

Results for CCOc1ccccc1/C=C/c1nc2ccccc2[nH]c1=O ?
HTR5A ag ctr: -2.2; HTR5A inv ag: 8.3; MOR-DOR ag-1: 4.7; MOR-DOR inv ag: -22.6

How did CN(C)CCCN(C(=O)CCS(=O)(=O)c1ccccc1)c1nc2cc3c(cc2s1)OCO3 do in these assays?
HTR5A ag ctr: 14.9*; HTR5A inv ag: -8.5; MOR-DOR ag-1: -2.1; MOR-DOR inv ag: 11.3; MOR-DOR ag-2: 4.3; HTR5A ag confirm: -0.6

Results for CC(C)(C)c1ccc(OCC(=O)N2CCN(c3ccccn3)CC2)cc1 ?
HTR5A ag ctr: 15.1*; HTR5A inv ag: -37.0; MOR-DOR ag-1: -0.1; MOR-DOR inv ag: 0.5; MOR-DOR ag-2: 17.6; HTR5A ag confirm: 17.4*

Results for COc1ccc(S(=O)(=O)N2CCN(Cc3cc(=O)n4ccccc4n3)CC2)cc1 ?
HTR5A ag ctr: 16.0*; HTR5A inv ag: -39.6; MOR-DOR ag-1: 1.1; MOR-DOR inv ag: -4.5; MOR-DOR ag-2: 1.1; HTR5A ag confirm: -2.2

What do the screens show for `CCOc1ccc(Cn2nnc(C(=O)Nc3cc(OC)cc(OC)c3)c2N)cc1`?
HTR5A ag ctr: 1.0; HTR5A inv ag: -2.6; MOR-DOR ag-1: 2.7; MOR-DOR inv ag: -13.2

What do the screens show for `CNc1nc(-c2ccc3c(c2)CCN3C(=O)c2cccc(F)c2)cs1`?
HTR5A ag ctr: -1.2; HTR5A inv ag: 3.6; MOR-DOR ag-1: 1.3; MOR-DOR inv ag: -7.1

How did N/C(Cc1ccc(Cl)c(Cl)c1)=N\OC(=O)c1cccs1 do in these assays?
HTR5A ag ctr: 43.5*; HTR5A inv ag: -103.8; MOR-DOR ag-1: 0.8; MOR-DOR inv ag: -3.7; MOR-DOR ag-2: 1.9; HTR5A ag confirm: 1.0

Results for CCn1nc(C)c(/C=N\NC(=O)c2cccc(OC)c2)c1C ?
HTR5A ag ctr: 1.9; HTR5A inv ag: -1.8; MOR-DOR ag-1: -3.6; MOR-DOR inv ag: 19.1

What do the screens show for `CCOCCCNC(=O)C1CCCN1C(=O)Nc1ccccc1[N+](=O)[O-]` (stereo not drawn)?
HTR5A ag ctr: -2.1; HTR5A inv ag: 6.0; MOR-DOR ag-1: -2.4; MOR-DOR inv ag: 13.0

How did Cc1cccc(OCc2n(CC(=O)OC3CC(C)CCC3C(C)C)c3ccccc3[n+]2C)c1 (stereo not drawn) do in these assays?
HTR5A ag ctr: 17.4*; HTR5A inv ag: -49.0; MOR-DOR ag-1: 9.0; MOR-DOR inv ag: -47.6; MOR-DOR ag-2: 1.5; HTR5A ag confirm: 5.6

How did CC(C)c1c(C(=O)N/N=C/c2ccc(OCc3ccc(F)cc3)cc2)nnn1-c1nonc1N do in these assays?
HTR5A ag ctr: 14.7*; HTR5A inv ag: -8.1; MOR-DOR ag-1: 4.2; MOR-DOR inv ag: -21.3; MOR-DOR ag-2: 7.0; HTR5A ag confirm: -0.8

How did Cc1cc(C)nc(N/N=C/c2ccccc2OCc2ccc(Br)cc2)n1 do in these assays?
HTR5A ag ctr: 1.5; HTR5A inv ag: -20.1; MOR-DOR ag-1: 0.3; MOR-DOR inv ag: -1.5

Results for CCn1nc(C)c(/C=N/NC(=O)c2ccoc2C)c1C ?
HTR5A ag ctr: 18.1*; HTR5A inv ag: -53.3; MOR-DOR ag-1: 1.1; MOR-DOR inv ag: -6.3; MOR-DOR ag-2: 5.7; HTR5A ag confirm: 11.8

Results for O=C(N/N=C/c1cc([N+](=O)[O-])ccc1Cl)c1cc(-c2ccccc2)nc2ccccc12 ?
HTR5A ag ctr: 15.9*; HTR5A inv ag: -10.7; MOR-DOR ag-1: -0.2; MOR-DOR inv ag: 1.2; MOR-DOR ag-2: 8.3; HTR5A ag confirm: 3.4

How did Cc1cccc(C(=O)Nc2sc(C)c(-c3ccccc3)c2C#N)c1 do in these assays?
HTR5A ag ctr: 16.8*; HTR5A inv ag: -22.2; MOR-DOR ag-1: 6.7; MOR-DOR inv ag: -39.7; MOR-DOR ag-2: 2.0; HTR5A ag confirm: 3.1

How did Cc1ccc(C(=O)NC(=S)Nc2ccc(-c3ccc(CO)o3)cc2)cc1 do in these assays?
HTR5A ag ctr: 14.8*; HTR5A inv ag: -38.6; MOR-DOR ag-1: -1.1; MOR-DOR inv ag: 6.0; MOR-DOR ag-2: 12.2; HTR5A ag confirm: 2.4

What do the screens show for `CC(C)c1c(C(=O)N/N=C/c2ccc(OCc3ccccc3)cc2)nnn1-c1nonc1N`?
HTR5A ag ctr: 22.5*; HTR5A inv ag: -3.8; MOR-DOR ag-1: 2.4; MOR-DOR inv ag: -12.8; MOR-DOR ag-2: 41.0*; HTR5A ag confirm: -0.7

How did COc1cccc(-c2csc(N3CCN(C(=S)Nc4ccccc4)CC3)n2)c1 do in these assays?
HTR5A ag ctr: 22.2*; HTR5A inv ag: -51.6; MOR-DOR ag-1: 3.1; MOR-DOR inv ag: -18.3; MOR-DOR ag-2: -1.9; HTR5A ag confirm: -6.8

What do the screens show for `Cc1cccc(C)c1OCc1cc(C(=O)NCC2CCCCC2)no1`?
HTR5A ag ctr: -0.8; HTR5A inv ag: -5.8; MOR-DOR ag-1: 3.0; MOR-DOR inv ag: -16.1

What do the screens show for `CCCOc1c(Cl)cc(C(=O)Nc2ccc3c(c2)OCO3)cc1OCC`?
HTR5A ag ctr: 15.9*; HTR5A inv ag: -33.9; MOR-DOR ag-1: 9.5; MOR-DOR inv ag: -55.9; MOR-DOR ag-2: 1.1; HTR5A ag confirm: -4.2

What do the screens show for `O=C(COc1ccc(Br)cc1)NNC(=O)Cc1ccc(S(=O)(=O)N2CCOCC2)s1`?
HTR5A ag ctr: -6.9; HTR5A inv ag: 0.1; MOR-DOR ag-1: 0.4; MOR-DOR inv ag: -1.5

What do the screens show for `COc1cc(/C=C/C(=O)OCC(=O)Nc2ccc(C)cc2[N+](=O)[O-])ccc1O`?
HTR5A ag ctr: 0.4; HTR5A inv ag: -1.1; MOR-DOR ag-1: 7.9; MOR-DOR inv ag: -41.6

How did CCOC(=O)C1(CCOc2ccccc2)CCN(Cc2cccc(OC)c2O)CC1 do in these assays?
HTR5A ag ctr: -1.3; HTR5A inv ag: 5.0; MOR-DOR ag-1: 6.7; MOR-DOR inv ag: -32.9

Results for c1ccc(Nc2ccccc2Nc2ccccn2)nc1 ?
HTR5A ag ctr: 2.0; HTR5A inv ag: 11.6; MOR-DOR ag-1: 2.3; MOR-DOR inv ag: -12.9

How did Cc1cc(C(=O)CC#N)c(C)n1-c1ccc(OC(F)F)cc1 do in these assays?
HTR5A ag ctr: -1.6; HTR5A inv ag: -21.2; MOR-DOR ag-1: -3.1; MOR-DOR inv ag: 17.4
